Measured values taken from publication PMC12820563, “FoxP3 forms a head-to-head dimer in vivo and stabilizes its multimerization on adjacent microsatellites”.
Whole data set: some 16,000 sequences, median “rpm ratio (pull-down/input)” near 0.5, cut for the highest 2% near 5.5. The entries come from a sample that favours the highest values as a whole.

Molecular target: T1, MBP-FoxP3dN (Mus musculus, UniProt Q99JB6 188-423)
T1 sequence: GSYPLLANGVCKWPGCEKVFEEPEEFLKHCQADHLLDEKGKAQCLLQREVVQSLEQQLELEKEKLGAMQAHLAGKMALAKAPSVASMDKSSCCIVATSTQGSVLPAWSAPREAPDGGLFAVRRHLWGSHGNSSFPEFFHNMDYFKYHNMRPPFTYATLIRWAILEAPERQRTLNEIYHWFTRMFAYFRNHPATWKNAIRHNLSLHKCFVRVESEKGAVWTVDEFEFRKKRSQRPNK
Assay: PD-seq (MBP pull-down with sequencing); 20 mM Tris-HCl pH 7.5, 100 mM NaCl, 1.5 mM MgCl2, 0.4 uM protein, 0.1 uM dsDNA library, 30 min, room temperature, amylose pull-down; high values mean tight binding
Details: protein: recombinant; tags: His6-MBP; chain copies: 2; dsDNA, one strand shown
How it was run: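 In Tris pH 7.5 buffer with NaCl and MgCl2, 0.4 µM His6-MBP-tagged mouse FoxP3 or FoxP1 fragment lacking the N-terminus, from E. coli, met 0.1 µM Klenow-filled double-stranded degenerate DNA library for 30 min at room temperature. Three washes on amylose resin followed capture of the complexes, then proteinase K release of DNA, PCR barcoding and Illumina sequencing. Binding is taken as pooled-replicate reads-per-million enrichment of pull-down relative to input.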

| Sequence | binding signal |
| --- | --- |
| GATGATTGTTCTCCCAGCTGATGAATTTTTTTTATCGAGTAAACAAATTTTCCTAATCTTTCTGTTCAAGCGCCATCTAC | 0.295 RPM ratio (pull-down/input) |
| GATGATTGTTCTCCCAGCTGATGAATTATGTTTATCGAGTAAACAAATTTTCCTAATCTTTCTGTTCAAGCGCCATCTAC | 8.36 RPM ratio (pull-down/input) |
| GATGATTGTTCTCCCAGCTGATGAATTTTTCGTGTCGAGTAAACAAATTTTCCTAATCTTTCTGTTCAAGCGCCATCTAC | 0.363 RPM ratio (pull-down/input) |
| GATGATTGTTCTCCCAGCTGATGAATTACGCATCTCGAGTAAACAAATTTTCCTAATCTTTCTGTTCAAGCGCCATCTAC | 7.33 RPM ratio (pull-down/input) |
| GATGATTGTTCTCCCAGCTGATGAATTCTTTGATTCGAGTAAACAAATTTTCCTAATCTTTCTGTTCAAGCGCCATCTAC | 0.276 RPM ratio (pull-down/input) |
| GATGATTGTTCTCCCAGCTGATGAATTATTTTATTCGAGTAAACAAATTTTCCTAATCTTTCTGTTCAAGCGCCATCTAC | 0.489 RPM ratio (pull-down/input) |
| GATGATTGTTCTCCCAGCTGATGAATTGAGTTAATCGAGTAAACAAATTTTCCTAATCTTTCTGTTCAAGCGCCATCTAC | 0.369 RPM ratio (pull-down/input) |
| GATGATTGTTCTCCCAGCTGATGAATTTTCCCACTCGAGTAAACAAATTTTCCTAATCTTTCTGTTCAAGCGCCATCTAC | 0.213 RPM ratio (pull-down/input) |
| GATGATTGTTCTCCCAGCTGATGAATTATTTGTGTCGAGTAAACAAATTTTCCTAATCTTTCTGTTCAAGCGCCATCTAC | 2.76 RPM ratio (pull-down/input) |
| GATGATTGTTCTCCCAGCTGATGAATTAACAAATTCGAGTAAACAAATTTTCCTAATCTTTCTGTTCAAGCGCCATCTAC | 0.494 RPM ratio (pull-down/input) |
| GATGATTGTTCTCCCAGCTGATGAATTGTACTACTCGAGTAAACAAATTTTCCTAATCTTTCTGTTCAAGCGCCATCTAC | 0.546 RPM ratio (pull-down/input) |
| GATGATTGTTCTCCCAGCTGATGAATTTTTTGCCTCGAGTAAACAAATTTTCCTAATCTTTCTGTTCAAGCGCCATCTAC | 0.432 RPM ratio (pull-down/input) |
| GATGATTGTTCTCCCAGCTGATGAATTGCATCCCTCGAGTAAACAAATTTTCCTAATCTTTCTGTTCAAGCGCCATCTAC | 4.21 RPM ratio (pull-down/input) |
| GATGATTGTTCTCCCAGCTGATGAATTATGTTATTCGAGTAAACAAATTTTCCTAATCTTTCTGTTCAAGCGCCATCTAC | 7.23 RPM ratio (pull-down/input) |
| GATGATTGTTCTCCCAGCTGATGAATTGGCATCTTCGAGTAAACAAATTTTCCTAATCTTTCTGTTCAAGCGCCATCTAC | 4.07 RPM ratio (pull-down/input) |
| GATGATTGTTCTCCCAGCTGATGAATTCCGCCATTCGAGTAAACAAATTTTCCTAATCTTTCTGTTCAAGCGCCATCTAC | 5.49 RPM ratio (pull-down/input) |
| GATGATTGTTCTCCCAGCTGATGAATTTCCGTGCTCGAGTAAACAAATTTTCCTAATCTTTCTGTTCAAGCGCCATCTAC | 0.332 RPM ratio (pull-down/input) |
| GATGATTGTTCTCCCAGCTGATGAATTCTTAAGTTCGAGTAAACAAATTTTCCTAATCTTTCTGTTCAAGCGCCATCTAC | 0.237 RPM ratio (pull-down/input) |
